Results: PubChem BioAssay (NCI)
Compounds without any hit were thinned out: in the full panel of roughly 83,000, 20% have a hit.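 Percent growth is the endpoint: 0 to 100 indicates growth inhibition (40 means 60% inhibition), 0 means no net growth, and negative values indicate cell death.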 Activity calls are given as the source filed them. How the source made its calls: active means growth percent below 10; inactive means the rest.

Assays:
Assay in all cases: NCI-60 one-dose screen, 48 h (100 = growth as untreated, 0 = no growth, -100 = all killed)
Settings in all cases: 10 µM unless noted
DU-145 prostate = tested on: DU-145 prostate
K-562 leukemia = tested on: K-562 leukemia
MALME-3M melanoma = tested on: MALME-3M melanoma
MDA-MB-231 breast = tested on: MDA-MB-231 breast
RXF 393 renal = tested on: RXF 393 renal
SF-268 CNS = tested on: SF-268 CNS
SF-295 CNS = tested on: SF-295 CNS
SF-539 CNS = tested on: SF-539 CNS
UACC-257 melanoma = tested on: UACC-257 melanoma
M14 melanoma = tested on: M14 melanoma
HCT-15 colon = tested on: HCT-15 colon
HT29 colon = tested on: HT29 colon
SNB-75 CNS = tested on: SNB-75 CNS
SNB-19 CNS = tested on: SNB-19 CNS
U251 CNS = tested on: U251 CNS
PC-3 prostate = tested on: PC-3 prostate
SK-MEL-5 melanoma = tested on: SK-MEL-5 melanoma
UACC-62 melanoma = tested on: UACC-62 melanoma
LOX IMVI melanoma = tested on: LOX IMVI melanoma
SK-MEL-28 melanoma = tested on: SK-MEL-28 melanoma

Measured: growth

CC1CC2Oc3ccc(Cl)cc3C(=O)N2O1 (stereo not given)
inactive: DU-145 prostate 102% | K-562 leukemia 107% | MALME-3M melanoma 118% | MDA-MB-231 breast 102% | RXF 393 renal 119% | SF-268 CNS 103% | SF-295 CNS 104% | SF-539 CNS 102% | UACC-257 melanoma 118% | M14 melanoma 107% | HCT-15 colon 99.2% | HT29 colon 105% | SNB-75 CNS 101% | SNB-19 CNS 112% | U251 CNS 108% | PC-3 prostate 97.1% | SK-MEL-5 melanoma 102% | UACC-62 melanoma 108% | LOX IMVI melanoma 98.2% | SK-MEL-28 melanoma 118%

COc1cc(/C=C/C(=O)c2c(C)nc3ccccc3c2C)ccc1OCCCN1CCN(C(=O)c2ccco2)CC1
inactive: DU-145 prostate 91.4% | K-562 leukemia 59.7% | MALME-3M melanoma 68.3% | MDA-MB-231 breast 75.3% | RXF 393 renal 74% | SF-268 CNS 87.4% | SF-295 CNS 78.3% | SF-539 CNS 93.3% | UACC-257 melanoma 62.4% | M14 melanoma 94.4% | HCT-15 colon 76.2% | SNB-19 CNS 99% | U251 CNS 77.9% | PC-3 prostate 88.3% | SK-MEL-5 melanoma 33.5% | UACC-62 melanoma 65.9% | LOX IMVI melanoma 81.9%
active: HT29 colon 6.55% | SNB-75 CNS -70.5% | SK-MEL-28 melanoma -29%

Cc1cc(C)c2c(-c3nnc(N)s3)cc(=O)oc2c1
inactive: DU-145 prostate 108% | K-562 leukemia 93% | MALME-3M melanoma 106% | MDA-MB-231 breast 101% | RXF 393 renal 109% | SF-268 CNS 99.9% | SF-295 CNS 98.7% | SF-539 CNS 90.5% | UACC-257 melanoma 107% | M14 melanoma 104% | HCT-15 colon 98.4% | HT29 colon 112% | SNB-75 CNS 98.8% | SNB-19 CNS 99.4% | U251 CNS 103% | PC-3 prostate 98.9% | SK-MEL-5 melanoma 98.5% | UACC-62 melanoma 89.8% | LOX IMVI melanoma 96.7% | SK-MEL-28 melanoma 104%

O=C(CSc1nnc(-c2ccc(NC(=O)c3cccnc3)cc2)o1)N[C@@H](Cc1ccc(O)cc1)C(=O)O
inactive: DU-145 prostate 117% | K-562 leukemia 93.6% | MALME-3M melanoma 102% | MDA-MB-231 breast 97.7% | RXF 393 renal 109% | SF-268 CNS 107% | SF-295 CNS 108% | SF-539 CNS 102% | UACC-257 melanoma 99.7% | M14 melanoma 100% | HCT-15 colon 113% | HT29 colon 106% | SNB-75 CNS 98.9% | SNB-19 CNS 96.7% | U251 CNS 103% | PC-3 prostate 101% | SK-MEL-5 melanoma 100% | UACC-62 melanoma 92.8% | LOX IMVI melanoma 104% | SK-MEL-28 melanoma 108%

N#Cc1c(-c2cccc(Cl)c2)cc(-c2cccc(Cl)c2)[nH]c1=O
inactive: DU-145 prostate 96.5% | K-562 leukemia 27.1% | MALME-3M melanoma 69% | MDA-MB-231 breast 90.5% | RXF 393 renal 82.1% | SF-268 CNS 83.4% | SF-295 CNS 83.7% | SF-539 CNS 82.7% | UACC-257 melanoma 90.2% | M14 melanoma 57.9% | HCT-15 colon 44.9% | HT29 colon 114% | SNB-75 CNS 43% | SNB-19 CNS 71.6% | U251 CNS 74.7% | PC-3 prostate 68.7% | SK-MEL-5 melanoma 64.9% | UACC-62 melanoma 45.2% | LOX IMVI melanoma 72.3% | SK-MEL-28 melanoma 78.5%

C[C@H](NC(=O)[C@@H]1CSSC[C@@H](NC(=O)c2nc3ccccc3cc2O)C(=O)NCC(=O)N1C)c1ccccc1
inactive: DU-145 prostate 32.2% | MALME-3M melanoma 49.9% | SF-268 CNS 17.6% | SF-295 CNS 77.6% | UACC-257 melanoma 60.9% | HCT-15 colon 42.1% | SNB-75 CNS 80.3% | SNB-19 CNS 35.4% | PC-3 prostate 54.7% | UACC-62 melanoma 16.7% | SK-MEL-28 melanoma 33.9%
active: K-562 leukemia -30.9% | MDA-MB-231 breast -39.5% | RXF 393 renal -27.4% | SF-539 CNS 5.09% | M14 melanoma 0.586% | HT29 colon -28.2% | U251 CNS -7.49% | SK-MEL-5 melanoma 0.825% | LOX IMVI melanoma -74.5%

COc1ccc2[nH]c(O)c(/C=c3/cc4c(c(-c5ccc(F)c(OC)c5)n3)=Nc3ccccc3-4)c2c1
inactive: DU-145 prostate 30.3% | SF-268 CNS 30.3% | SF-295 CNS 104% | SF-539 CNS 64.3% | UACC-257 melanoma 103% | SNB-75 CNS 92.1% | SNB-19 CNS 47.6% | PC-3 prostate 68.7% | SK-MEL-5 melanoma 57.2% | UACC-62 melanoma 79.8%
active: K-562 leukemia 0.38% | MALME-3M melanoma -55.6% | MDA-MB-231 breast -47.5% | RXF 393 renal -75.2% | M14 melanoma -8.58% | HCT-15 colon -24% | HT29 colon -78.5% | U251 CNS -70.1% | LOX IMVI melanoma -17.2% | SK-MEL-28 melanoma -51.2%

Cc1nn(-c2ccccc2)c2nc3c(c(-c4ccc(Cl)cc4)c12)CNC1(CCSCC1)N3
inactive: DU-145 prostate 110% | K-562 leukemia 93.1% | MALME-3M melanoma 96.5% | MDA-MB-231 breast 96.9% | RXF 393 renal 88.8% | SF-268 CNS 101% | SF-295 CNS 103% | SF-539 CNS 110% | UACC-257 melanoma 107% | M14 melanoma 94.1% | HCT-15 colon 101% | HT29 colon 101% | SNB-75 CNS 78.6% | SNB-19 CNS 106% | U251 CNS 95.8% | PC-3 prostate 87% | SK-MEL-5 melanoma 99.1% | UACC-62 melanoma 102% | LOX IMVI melanoma 97.7% | SK-MEL-28 melanoma 104%

O=c1[nH]nc(-c2ccccc2)c2c(-c3ccccc3)onc12
inactive: DU-145 prostate 25.1% | MALME-3M melanoma 37.2% | MDA-MB-231 breast 50.3% | RXF 393 renal 12.3% | SF-268 CNS 42% | SF-295 CNS 35.7% | UACC-257 melanoma 71.2% | M14 melanoma 45.4% | HCT-15 colon 32.2% | HT29 colon 22.2% | SNB-19 CNS 49.9% | U251 CNS 30.6% | PC-3 prostate 26.6% | SK-MEL-5 melanoma 11% | UACC-62 melanoma 34% | LOX IMVI melanoma 49.6% | SK-MEL-28 melanoma 69.8%
active: K-562 leukemia 9.89% | SF-539 CNS 0.0732% | SNB-75 CNS -5.82%

CNC(=O)c1cc(Oc2ccc3nc(Nc4ccc(Cl)c(C(F)(F)F)c4)ccc3c2)ccn1
inactive: DU-145 prostate 75.7% | K-562 leukemia 40.4% | MALME-3M melanoma 82.9% | MDA-MB-231 breast 77.8% | RXF 393 renal 74.6% | SF-268 CNS 66.5% | SF-295 CNS 66% | SF-539 CNS 84.8% | UACC-257 melanoma 46.8% | M14 melanoma 48.2% | HCT-15 colon 41.2% | HT29 colon 39.6% | SNB-75 CNS 82.7% | SNB-19 CNS 77% | U251 CNS 56.8% | PC-3 prostate 21.7% | SK-MEL-5 melanoma 60.5% | UACC-62 melanoma 47.3% | LOX IMVI melanoma 60.8% | SK-MEL-28 melanoma 68.6%

CN(C)c1ccc(-c2ccc3[nH]c(=O)nc(-c4ccccc4)c3c2)cn1
inactive: DU-145 prostate 65.1% | MALME-3M melanoma 51.2% | MDA-MB-231 breast 44.6% | RXF 393 renal 64.5% | SF-268 CNS 55.5% | SF-295 CNS 39.5% | SF-539 CNS 28.3% | UACC-257 melanoma 80.8% | M14 melanoma 13.7% | HCT-15 colon 28.1% | HT29 colon 14.1% | SNB-75 CNS 27.9% | SNB-19 CNS 50.4% | U251 CNS 38.1% | PC-3 prostate 47.2% | SK-MEL-5 melanoma 39.6% | UACC-62 melanoma 48.5% | LOX IMVI melanoma 38.5% | SK-MEL-28 melanoma 55.8%
active: K-562 leukemia 7.91%

CS(=O)c1cccc(-c2ccc3nc(N)n(-c4ccc(C(F)(F)F)cc4)c(=O)c3c2)c1 (stereo not given)
inactive: DU-145 prostate 103% | K-562 leukemia 96.2% | MALME-3M melanoma 78.6% | MDA-MB-231 breast 90.5% | RXF 393 renal 92.5% | SF-268 CNS 89.1% | SF-295 CNS 92.1% | SF-539 CNS 91.7% | UACC-257 melanoma 101% | M14 melanoma 99.5% | HCT-15 colon 105% | HT29 colon 99.8% | SNB-75 CNS 114% | SNB-19 CNS 91.7% | U251 CNS 88.9% | PC-3 prostate 83.5% | SK-MEL-5 melanoma 87.8% | UACC-62 melanoma 95% | LOX IMVI melanoma 88.1% | SK-MEL-28 melanoma 114%

N=C(N)c1ccc(-c2ccc(-c3cncc4ccccc34)s2)s1
active: DU-145 prostate -90% | K-562 leukemia -59.4% | MALME-3M melanoma -59.1% | MDA-MB-231 breast -72.3% | RXF 393 renal -74.9% | SF-268 CNS -71.5% | SF-295 CNS -81.3% | SF-539 CNS -77.6% | M14 melanoma -76.8% | HCT-15 colon -74.2% | HT29 colon -77.1% | SNB-75 CNS -95.9% | SNB-19 CNS -54.8% | U251 CNS -92.5% | PC-3 prostate -80.8% | SK-MEL-5 melanoma -89.5% | UACC-62 melanoma -64.5% | LOX IMVI melanoma -78.1% | SK-MEL-28 melanoma -69.7%
inactive: UACC-257 melanoma 123%

Cc1cc[c-]cc1.Fc1c[c-]c(-c2ccccn2)c(F)c1.[Pt+2].c1ccc(P(C[PH+](c2ccccc2)c2ccccc2)c2ccccc2)cc1
inactive: DU-145 prostate 17.5% | RXF 393 renal 23.1% | SF-539 CNS 21.5% | M14 melanoma 22% | HCT-15 colon 47% | HT29 colon 16.9% | SNB-19 CNS 17.5% | U251 CNS 12.9% | PC-3 prostate 11.2% | LOX IMVI melanoma 18.5% | SK-MEL-28 melanoma 36.4%
active: K-562 leukemia 8.02% | MALME-3M melanoma -15.8% | MDA-MB-231 breast -9.05% | SF-268 CNS 9.02% | SF-295 CNS 6.93% | UACC-257 melanoma -12.1% | SNB-75 CNS 4.48% | SK-MEL-5 melanoma -94.9% | UACC-62 melanoma 9.82%

CCCCCCCCCCCCCCCCCCOc1ccc(CC(=O)OCC[N+]2(C)CCCC2)cc1
inactive: DU-145 prostate 106% | K-562 leukemia 92.2% | MALME-3M melanoma 117% | MDA-MB-231 breast 111% | RXF 393 renal 101% | SF-268 CNS 104% | SF-295 CNS 90.6% | SF-539 CNS 99.7% | UACC-257 melanoma 107% | M14 melanoma 97.9% | HCT-15 colon 97.8% | HT29 colon 98.6% | SNB-75 CNS 106% | SNB-19 CNS 90.8% | U251 CNS 85.8% | PC-3 prostate 99.9% | SK-MEL-5 melanoma 103% | UACC-62 melanoma 96.2% | LOX IMVI melanoma 42.5% | SK-MEL-28 melanoma 106%
